Bioassay records as filed in PubChem.
Hits are enriched below; roughly 9.2% of the tested compounds scored in any of these assays.
SMN2 splice enh – qHTS Assay for Enhancers of SMN2 Splice Variant Expression | HEK293 SMN2-luciferase splicing reporter, luminescence, 30-36 h | Potency, µM (highest dose often 46.1 µM), for inactives: top-dose activity change, positive = activation, actives largely listed as activators | 210,000 compounds, 2.8% hits | AID 1458, 2008; note: % of control where 0% means no effect; nearly all actives have a fitted effect of over 55% in size
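HEK293 cells carry an SMN2 […]–luciferase reporter in which exon 7 inclusion puts luciferase in frame. Cells were plated 10-12 h before compound addition, then incubated 30-36 h at 37C. ONE-Glo luminescence was read; sodium butyrate at 4.5 mM final served as control.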
ELG1 genotoxic – qHTS screen for small molecules that induce genotoxicity in human embryonic kidney (HEK293T) cells expressing luciferase-tagged ELG1; 330,000 compounds, 1.3% hits; AID 504466, 2011; Potency, µM (doses to about 46 µM), without a hit: at the highest dose activity change, positive = activation, most hits filed as activators; HEK293T ELG1-luciferase reporter, luminescence, 16 h; note: % of control where 0% means no effect; nearly all actives have a fitted effect of over 60% in size
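Genotoxicity was scored as increased ELG1-luciferase reporter signal, measured by ONE-Glo luminescence (30 min, room temperature). Compound or vehicle exposure of the HEK293T reporter cells lasted 16 hr at 37°C.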
NPC1 prom act – qHTS Assay for NPC1 Promoter Activators; Huh7 NPC1 promoter luciferase reporter, 24 h; Potency, µM (highest dose often 9.22 µM), inactives show at the highest dose activation, usual class: activators; 320,000 compounds, 2.4% hits; AID 485313, 2010; note: % of control where 0% means no effect; nearly all actives have a fitted effect of over 60% in size
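Stably transfected Huh7 (NPC1 promoter→luciferase), 1500 cells/well in Opti-MEM + 10% FBS, 2 h settle, then compound 24 h at 37 °C. Luminescence after 10 min with Amplite reagent.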
Rab9 promoter act – qHTS Assay for Rab9 Promoter Activators; Huh7 Rab9 promoter-luciferase reporter, luminescence, 24 h; Potency, µM (series often up to 9.22 µM), inactives show top-dose activation, negative = inhibition, usual class: activators; 320,000 compounds, 2.8% hits; AID 485297, 2010; note: % of control where 0% means no effect; nearly all actives have a fitted effect of over 60% in size
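Luciferase signal after 10 min detection reagent at ambient indicates Rab9 promoter upregulation; stably transfected Huh7 cells were treated 24 h with compound in DMSO at 37 °C, 5% CO2.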
ELG1 repair inh – qHTS screen for small molecules that inhibit ELG1-dependent DNA repair in human embryonic kidney (HEK293T) cells expressing luciferase-tagged ELG1 | 330,000 compounds, 2.3% hits | HEK293T ELG1-luciferase reporter, luminescence, 16 h; DNA damage induced by 5-fluorouridine | Potency, µM (series often up to 46.1 µM), without a hit: top-dose activity change, negative = inhibition, most hits filed as inhibitors; note: % is set by controls: 0 for no effect and ±100 for the full control effect; nearly all actives have a fitted effect of over 55% in size
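Step one: seed 2,000 cells per well. Step two: pin-transfer compound or DMSO alongside 5-fluorouridine. Step three: incubate 16 hr, 37 °C, 5% CO2. Step four: add ONE-Glo, wait 30 min, read luminescence.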
FLuc counter – qHTS profiling assay for firefly luciferase inhibitor/activator using purifed enzyme and Km concentrations of substrates (counterscreen for miR-21 project); purified FLuc, Km substrates, luminescence inhibition; Potency, µM (highest dose often 57.5 µM), for inactives: top-dose activity change, negative = inhibition, usual class: inhibitors; 360,000 compounds, 6.9% hits;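 note: plate controls were vehicle for no effect and reference inhibitor for full effect; nearly all actives have a fitted effect of over 55% in size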
Target sequence (P08659 whole entry, looked up): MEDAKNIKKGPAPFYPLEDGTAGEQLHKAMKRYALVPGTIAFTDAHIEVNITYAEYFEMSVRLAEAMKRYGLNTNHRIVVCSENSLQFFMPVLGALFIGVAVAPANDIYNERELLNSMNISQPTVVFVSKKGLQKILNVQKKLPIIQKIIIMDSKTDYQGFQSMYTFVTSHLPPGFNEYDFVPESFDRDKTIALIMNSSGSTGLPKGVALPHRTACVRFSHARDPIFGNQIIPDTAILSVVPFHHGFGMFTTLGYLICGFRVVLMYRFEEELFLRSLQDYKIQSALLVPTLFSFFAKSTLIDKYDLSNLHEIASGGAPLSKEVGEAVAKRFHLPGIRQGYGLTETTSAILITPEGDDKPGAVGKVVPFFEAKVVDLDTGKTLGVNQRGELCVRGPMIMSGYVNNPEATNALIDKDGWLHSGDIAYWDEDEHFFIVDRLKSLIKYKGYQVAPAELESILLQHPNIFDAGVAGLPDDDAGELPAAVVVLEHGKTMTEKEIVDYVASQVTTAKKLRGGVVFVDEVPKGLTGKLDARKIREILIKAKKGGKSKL
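Purified P. pyralis luciferase (10nM final) with 10uM D-luciferin and 10uM ATP (Km levels) in 50mM Tris acetate pH 7.5, 10mM Mg acetate, 0.01% Tween-20, 0.05% BSA; qHTS 6-point titration, ~60 µM downward; luminescence read.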
The depositor's hits bear a star; ? = inconclusive; / = no result shown; [ ] = remark or other dose. Calls come from the whole dose curve; as a rule, active = well fitted curve in the direction sought with a large enough effect; inconclusive = small, poorly fitted or top-dose-only effect, or another doubt; inactive = no such curve, though single readings can be large; an effect the other way counts as inactive or inconclusive. Potency is the fitted concentration of half-maximal effect.

SMILES	SMN2 splice enh	ELG1 genotoxic	NPC1 prom act	Rab9 promoter act	ELG1 repair inh	FLuc counter
CC1CCCN(S(=O)(=O)c2cc3c4c(c2)CC(=O)N4CCC3)C1 (configuration not stated)	/	/	/	/	/	0.8%
COc1ccc(NC(=O)Nc2ccccc2F)c(C)c1	/	6.5%	24.0%	?	?	-9.3%
O=C(CN1C(=O)S/C(=C/c2ccc(N3CCOCC3)cc2)C1=O)N1CCOCC1	?	?	27.3%	21.7%	?	3.01µM*
O=C(c1cc(-c2cccnc2)nc2ccccc12)N1CCCc2ccccc21	-6.6%	-5.2%	-4.1%	1.5%	20.6µM*	-19.1%
O=c1c2cc(Br)ccc2nc(-c2ccc(Cl)cc2)n1O	/	-11.1%	-1.1%	0.8%[1.84 µM]	?	0.1%
CCOc1ccc(C(=O)CCCC(=O)c2ccc(OCC)cc2)cc1	/	?	?	18.6%	?	6.75µM*
COc1ccc(-c2cc(=O)oc3c(C)c(OC(C)C(=O)NCc4ccccn4)ccc23)cc1 (configuration not stated)	/	?	-11.1%	-3.2%	?	6.2%
CC(Sc1nc(-c2ccc(F)cc2)cs1)C(=O)N1c2ccccc2CC1C (configuration not stated)	-33.8%	-9.8%	-0.7%	-4.4%	25.9µM*	-0.4%
COc1ccccc1Nc1nn2c(=O)c3ccc(C(=O)N4CCC(C)CC4)cc3nc2s1	/	-8.3%	-8.5%	-4.6%	14.6µM*	-19.3%
CC1CC2C3CCC4=CC(=O)C=C[C@@]4(C)[C@]3(F)C(O)C[C@]2(C)[C@]1(O)C(=O)COP(=O)(O)O (some centres not stated)	14.3%	/	/	/	/	/
O=C(COC(=O)c1ccco1)Nc1cccc(Br)c1	-11.0%	-1.3%	-2.7%	4.4%	2.0%	-9.6%
COc1ccc(CNC(=O)c2cc3cccc(OC)c3oc2=N)cc1	/	?	-2.5%	4.6%	-0.7%	-3.5%
CCCC(=O)Nc1sc2c(c1C(=O)OCC)CC(C)(C)OC2	2.2%	-0.7%	-4.5%	-2.2%	7.3µM*	-0.2%
CC(C)OC(=O)CSc1ncnc2c1cnn2-c1ccccc1	-13.8%	27.1%	2.1%	19.7%	19.4%	8.49µM*
Cc1ccccc1N1CCN(S(=O)(=O)c2nnc(NC(=O)c3ccccc3)s2)CC1	/	/	/	/	/	-8.1%
COc1ccccc1Nc1nnc(SCC(=O)N2CCCC2=O)s1	-25.6%	16.8%	2.2%	-7.1%	9.5%	9.53µM*
CC(C)(C)NC(=O)COc1ccc(-c2ccccc2)cc1	11.9%	?	?	23.0%	?	19µM*
C/C(=N\NC(=O)c1ccc(O)cc1)c1ccc2c(c1)OCCO2	/	?	22.0%	28.0%	?	13.5µM*
O=C(N/N=C/c1ccccn1)c1cccc(S(=O)(=O)N2CCCC2)c1	/	0.1%	1.5%	1.2%	-1.5%	-4.8%
CCOC(=O)c1ccc(N)cc1	13.1%	?	1.1%	0.9%	?	2.8%
COc1ccc(-c2cn(Cc3cccc(OC)c3)nn2)cc1	/	-0.6%	20.7%	5.7%	?	?
COC(=O)c1cccc(NC(=S)NCc2ccc(F)cc2)c1	7.08µM*	-3.7%	10.1%	-6.0%	-9.2%	3.8%
Cc1ccc(-c2nnc(NCc3nc4ccccc4[nH]3)c3ccccc23)cc1S(=O)(=O)N1CCCCC1	-23.9%	-1.2%	-2.6%	-5.2%	8.2µM*	5.6%
O=C(Nc1ccccc1)c1cccc(S(=O)(=O)Oc2ccc([N+](=O)[O-])cc2)c1	5.6%	-1.3%	-4.1%	-3.0%	-0.4%	2.2%
CCN(CC)S(=O)(=O)c1cccc(NC(=O)c2cccc(S(=O)(=O)N3CCCC3)c2)c1	/	-4.8%	0.5%	1.4%	?	/
SMILES	SMN2 splice enh	ELG1 genotoxic	NPC1 prom act	Rab9 promoter act	ELG1 repair inh	FLuc counter
CCC(=O)Nc1nc(C)c(-c2csc(Nc3cccc(O)c3)n2)s1	/	-9.5%	13.4%	2.5%	2.59µM*	10.7µM*
Cc1cccc(OCC(=O)Nc2c(C(=O)N3CCN(c4ccccc4)CC3)oc3ccccc23)c1	/	/	/	/	/	0.4%
COc1cc(-c2cc(C(=O)NCc3ccc(S(N)(=O)=O)cc3)c3ccccc3n2)cc(OC)c1OC	/	-19.5%	-2.0%	2.8%	13µM*	-12.7%
CN1C(=O)C2CCCCN2c2ccc(C(=O)NCc3ccccc3Br)cc21 (configuration not stated)	/	/	/	/	/	-8.9%
O=C(Cc1ccccc1[N+](=O)[O-])NCc1ccc(Cl)cc1Cl	/	?	3.98µM*	3.55µM*	?	6.01µM*
CCOc1ccc(NC(=O)Cn2nnc(C(=O)NCCc3ccc(OC)c(OC)c3)c2N)cc1	-8.8%	-0.6%	1.9%	4.9%	-12.6%	-0.8%
CCOC(=O)Cn1cc(/C=N/NC(=O)c2cc3ccccc3o2)c2ccccc21	/	-0.5%	4.0%	-3.2%	?	13.5µM*
COc1cc(Cl)c(C)cc1NC(=O)c1ccc2c(Cl)c3c(nc2c1)CCC3	?	/	/	/	/	-4.5%
O=C(COC(=O)c1cc(S(=O)(=O)Nc2ccccc2Cl)ccc1O)Nc1nc2ccccc2s1	15.6%	4.2%	6.2%	?	?	21.3µM*
C/C(=N\NC(=O)c1cc(-c2cccc(OC(C)C)c2)nc2ccccc12)c1cccnc1	/	3.3%	24.1%	?	-11.0%	0.601µM*
Cc1cc(C(C)(C)C)ccc1OCCCCN1CCCC1	-7.8%	-1.8%	-1.2%	-1.1%	12.4%	2.0%
O=C(CSc1ncnc2ccccc12)NCC(=O)c1ccccc1	-47.2%	-19.3%	-1.4%	-9.2%	14.8%	3.9%
O=C(Nc1ccccc1)OC1CCC2CC1CCC2OC(=O)Nc1ccccc1 (configuration not stated)	-80.2%	-7.4%	-12.7%	-9.1%	?	-1.2%
CN1CCN(Cc2ccc(OCc3ccccc3)cc2)CC1	-5.1%	?	?	?	?	13.5µM*
COc1ccc(-c2c3c(=O)n(C)c(=O)n(C)c3c3c(-c4ccccc4)nc4ccccc4n23)cc1	-9.0%	/	/	/	/	-2.7%
